Results on 22 molecules are retold here after PubChem BioAssay (NCATS).

Common to all, as to experiment: Cytotoxic Profiling of Annotated Libraries Using Quantitative High-Throughput Screening (AID 1296008); note: nearly all actives have a fitted effect of over 60% in size
What all share (conditions): Five cell lines viability, CellTiter-Glo ATP luminescence, 48-72 h; max response: active compounds read low

One experiment deals with CRL-7250. The method, boiled down:
(§1)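 Cytotoxicity was measured as CellTiter-Glo ATP luminescence, read after 10 min at room temperature. Compound treatment of the cells lasted 48 or 72 hr at 37 degrees Celsius in a qHTS format.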

The test system of another experiment is HaCat. The essentials:
as §1

The test system of the next experiment is KB-3-1. The essentials:
as §1

The next experiment concerns NIH3T3. The essentials: as §1

Records with an inconclusive call do not appear. Unmarked numbers belong to inactive results. Activity calls are given as the source filed them. Calls come from the whole dose curve; as a rule, active = well fitted inhibition curve with a large enough effect; inconclusive = small, poorly fitted or top-dose-only effect; inactive = flat fitted curve, though single readings scatter.
% is set by controls: 0 for no effect and ±100 for the full control effect; potency is the fitted concentration of half-maximal effect.

As for `O=C(C(Cc1cccc(C(F)(F)F)c1)NS(=O)(=O)c1cc(F)c2c(c1)CCNC2)N1CCCC1` (stereo not drawn), the max response in the experiment with CRL-7250 is -1.14%; in the experiment on HaCat, -1.4%; in the experiment on KB-3-1, -6.26%; in the experiment on NIH3T3 it was 1.31%.
Regarding `CC[C@@H]1C[C@]1(NC(=O)[C@@H]1C[C@@H]2CN1C(=O)[C@H](C(C)(C)C)NC(=O)OCC(C)(C)CCCCc1cccc3c1CN(C3)C(=O)O2)C(=O)NS(=O)(=O)C1CC1`, the max response with CRL-7250 is -9.24%; in the experiment with HaCat, -6.71%; in the experiment on KB-3-1 it was -19.5%. For the same molecule, the call in the experiment on NIH3T3 was inactive.
`COc1c(C(C)C)c(O)c(O)c2c1C(OC)[C@H]1OC(=O)[C@@]23CCCC(C)(C)[C@H]13` (stereo partly drawn): the molecule was called inactive in the experiment on CRL-7250 and in the experiment with KB-3-1. Also, the values for the max response with HaCat and in the experiment with NIH3T3 were -9.13% and -6.75%, respectively.
With `C=CC1(C)CC(O)C(C(=C)C(=O)OC)C(O)C1C(=C)CO` (stereo not drawn), the max response in the experiment on CRL-7250 is -28%; in the experiment with HaCat it was -2.8%; in the experiment with KB-3-1, 0.16%; with NIH3T3 it was -4.78%.
The corresponding values for `COc1ccc(C2(N(C)C(=O)c3ccc(NC(=O)c4ccco4)cc3)CCOCC2)cc1` are -25.1%, -27.5%, -3.65% and -15.7%.
Taken in the same sequence, the figures for `CC(=O)OC1C(=O)C2C3OCC4=C3[C@@](C)(CC[C@@H]4O)CC[C@]2(C)[C@H]1C(C)C` (stereo partly drawn) were 0.411%, -13.7%, 4.67% and 1.97%.
Take `CC/C(C)=C/C(=O)OC1C(OC2(C)CCC3C(C4C(C)CCC42)C3(C)C)OC(C)C(O)C1O` (stereo not drawn): the max response in the experiment on CRL-7250 is -1.32%; with HaCat, -0.133%; in the experiment on NIH3T3 it was -0.0823%. In addition, the result in the experiment with KB-3-1 was inactive.
With `CCOc1ccc(-n2c([C@@H](C)N(Cc3cccnc3)C(=O)Cc3ccc(OC(F)(F)F)cc3)nc3ncccc3c2=O)cc1`, the max response in the experiment with CRL-7250 is 0.299%; in the experiment on HaCat, -4.53%; with KB-3-1, 4.98%; with NIH3T3 it was -0.198%.
With `COCCN(C(=O)c1cc(OC)c(OC)c(OC)c1)c1nc(-c2ccccc2)cs1`, the max response with CRL-7250 is -0.0444%; with HaCat, 0.0568%; in the experiment on KB-3-1 it was 5.9%; in the experiment with NIH3T3 it was 3.38%.
Taken in the same sequence, the figures for `CC(C)=CCc1cc2c(cc1O)OC[C@H]1c3ccc(O)cc3O[C@@H]21` were -7.41%, -13.5%, -5.17% and -23.2%.
Taken in the same sequence, the figures for `C[C@@H]1C[C@H](C)CN(CCC(=O)Nc2ccc(Br)cc2)C1` were -5.34%, -4.42%, -13.7% and -17.9%.
Taken in the same sequence, the figures for `COc1cc2c(c(OC)c1CC=C(C)C)C[C@H](c1ccc(O)c(CC=C(C)C)c1O)CO2` were 2.21%, -6.86%, -4.62% and -5.48%.
As to `Cn1cc(-c2ccc(S(=O)(=O)n3ccc(/C=C/C(=O)Nc4ccccc4N)c3)cc2)cn1`, the figures for the Potency with CRL-7250, with KB-3-1 and in the experiment with NIH3T3 were 9.2 µM (active), 1.46 µM (active) and 4.61 µM (active), respectively. The max response in the experiment on HaCat is -149%.
For `Cn1ncnc1[C@@H]1c2n[nH]c(=O)c3cc(F)cc(c23)N[C@H]1c1ccc(F)cc1`, the max response was -10.4% in the experiment on CRL-7250, -18% in the experiment with HaCat and -15% in the experiment with NIH3T3. Also, the result in the experiment on KB-3-1 was inactive.
In the case of `Cn1c(SCC(=O)N2CCC[C@H]2C(=O)Nc2ccccc2-c2ccccc2)nc2ccccc21`, in the experiment with CRL-7250, the outcome was inactive. The max response in the experiment with HaCat is -3.91%; in the experiment with KB-3-1 it was 7.08%; in the experiment on NIH3T3 it was -3.15%.
Turning to `O=C(c1ccccn1)N(Cc1cccs1)C1(C(=O)NC2CCCCC2)CCCCC1`, the max response in the experiment with CRL-7250 was -5.83%; in the experiment with HaCat, -24.4%; with KB-3-1, 7.82%. Also, the result with NIH3T3 was inactive.
On to `COc1ccc(C2Oc3c(OC)cc(CCCO)cc3C2COC2OC(CO)C(O)C(O)C2O)cc1OC` (stereo not drawn), for which, in the experiment on CRL-7250, the outcome was inactive. Also, the max response was 1.52% with HaCat, -12.2% in the experiment on KB-3-1 and -1.06% with NIH3T3.
As to `CC(C)C(C)C(O)C1CC23CC(=O)C4(O)C(=C2CCC3C1C)C=CC1(O)CC(O)CCC14C` (stereo not drawn), the max response is -22.9% in the experiment on CRL-7250, 2.09% in the experiment on HaCat, 5.36% in the experiment on KB-3-1 and -0.33% in the experiment with NIH3T3.
On to `COc1cc(C(C)=O)c(OC)c2c1OC(C)(C)C=C2`, for which the molecule was classed as inactive in the experiment on CRL-7250, in the experiment on KB-3-1 and with NIH3T3. Moreover, the max response with HaCat was -6.75%.
For `O=C(N[C@H]1CCN(C(=O)c2cc(C(F)(F)F)cc(C(F)(F)F)c2)[C@H](Cc2ccc(Cl)cc2)C1)c1ccnc2ccccc12`, the results for the max response in the experiment with CRL-7250, with HaCat and with KB-3-1 were 0.275%, -2.45% and -7.03%, respectively. Also, the molecule was called inactive in the experiment with NIH3T3.
The corresponding values for `CC1(C)CCC(C)(C)c2cc(C#Cc3ccc(C(=O)O)cc3)ccc21` are -18.1%, -1.18%, -2.7% and “inactive”.
For `CCC(C)c1ccc(NC(=O)Cn2cnc3c2c(=O)n(C)c(=O)n3C)cc1` (stereo not drawn), the max response is -7.14% in the experiment on CRL-7250, -17.7% in the experiment with HaCat, -2.48% in the experiment with KB-3-1 and -2.04% in the experiment with NIH3T3.
